miR122 inh = miR-122 sensor activation. Huh7 psiCHECK-miR122 Renilla luciferase sensor, 48 h. actives 0.14% (n = 340,000). activation, % at 12.5 µM;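 active = mean activation of 30% or more, with every replicate also reaching 30%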;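 note: higher luciferase signal means stronger suppression of miR-122 activity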
Hits are given with their value; – = inactive. The full list was thinned out, with hits kept by preference.

SMILES	miR122 inh
O=C(N/N=C/c1sc2ccccc2c1O)c1ccccc1	41
CCCN(C)C[C@H]1Oc2cc(C#Cc3ccccc3F)ccc2S(=O)(=O)N([C@@H](C)CO)C[C@H]1C	–
CCCNC(=O)N(C)C[C@@H]1Oc2ncc(C#CCC3CCCC3)cc2C(=O)N([C@@H](C)CO)C[C@H]1C	–
C/C=C/c1ccc2c(c1)O[C@@H](CN(C)S(C)(=O)=O)[C@@H](C)CN([C@@H](C)CO)S2(=O)=O	–
COc1cccc(NC(=O)N(C)C[C@@H]2Oc3ncc(C#Cc4ccccc4)cc3C(=O)N([C@@H](C)CO)C[C@@H]2C)c1	–
C[C@H](CO)N1C[C@H](C)[C@H](CN(C)C)Oc2cc(C#C[C@@H](C)O)ccc2S1(=O)=O	–
CC#CCCCC(=O)Nc1ccccc1C(=O)O	32
C[C@@H]1CCCCO[C@H](CN(C)CC2CCCCC2)[C@H](C)CN([C@@H](C)CO)C(=O)c2cc(NC(=O)Nc3ccc(C(F)(F)F)cc3)ccc2O1	31.7
C[C@@H]1CN([C@H](C)CO)C(=O)c2cccc(N(C)C)c2O[C@H]1CN(C)C(=O)Nc1ccccc1	–
CNC(=O)C[C@@H]1CC[C@@H]2[C@@H](COc3ccc(NC(=O)c4ccccc4F)cc3C(=O)N2C)O1	53
C[C@@H]1CN([C@@H](C)CO)S(=O)(=O)c2ccc(-c3cccnc3)cc2O[C@@H]1CN(C)Cc1ccccn1	–
OCc1ccc(-c2nn(Cc3ccccc3)c3ccccc23)o1	53.7
Cc1ccc(Cn2c(NS(=O)(=O)c3ccccc3)nc3ccccc32)cc1	–
C[C@@H]1CN([C@H](C)CO)C(=O)c2cccc(NC(=O)Nc3ccccc3)c2O[C@H]1CN(C)Cc1ccc(C(F)(F)F)cc1	–
C[C@@H]1CN([C@@H](C)CO)C(=O)c2cc(C#CCc3ccccc3)cnc2O[C@@H]1CN(C)CC1CCOCC1	–
CCNC(=O)Nc1ccc2c(c1)C(=O)N(C)[C@H]1CC[C@H](CC(=O)NCCN3CCCC3)O[C@@H]1CO2	36.7
COc1cccc(C#Cc2cnc3c(c2)C(=O)N([C@@H](C)CO)C[C@@H](C)[C@H](CN(C)C(=O)C2CCCCC2)O3)c1	–
C[C@H]1CN([C@@H](C)CO)C(=O)c2cc(C#CC3CC3)cnc2O[C@@H]1CN(C)C	–
COc1ccc(-c2cnc3c(c2)C(=O)N([C@H](C)CO)C[C@H](C)[C@H](CN(C)Cc2cccc(C(F)(F)F)c2)O3)cc1	–
C[C@@H]1CN([C@H](C)CO)C(=O)c2cc(-c3cccc(C#N)c3)cnc2O[C@@H]1CN(C)Cc1ccccc1	–
Cc1cc(C)cc(NS(=O)(=O)c2ccc(NC(=S)NC(=O)c3cccs3)cc2)c1	–
COCC(=O)N(C)C[C@H]1Oc2cc(C#CC3CC3)ccc2S(=O)(=O)N([C@@H](C)CO)C[C@H]1C	–
CC(C)NC(=O)N(C)C[C@H]1Oc2ncc(C3=CCCCC3)cc2C(=O)N([C@H](C)CO)C[C@H]1C	–
COc1ccc(S(=O)(=O)N(C)C[C@H]2Oc3ccc(NC(=O)Nc4ccc(C(F)(F)F)cc4)cc3C(=O)N([C@H](C)CO)C[C@H]2C)cc1	–
C[C@H](CO)N1C[C@H](C)[C@H](CN(C)C(=O)NC2CCCCC2)Oc2ncc(-c3cccc(C(F)(F)F)c3)cc2C1=O	32.6
SMILES	miR122 inh
Cn1ncc2c(O/N=C(\N)c3ccc(C(F)(F)F)cc3)ncnc21	33
C[C@H]1CN([C@@H](C)CO)S(=O)(=O)c2ccc(-c3ccccc3)cc2O[C@@H]1CN(C)Cc1ccccc1C(=O)O	–
CC(C)CC#Cc1cnc2c(c1)C(=O)N([C@H](C)CO)C[C@@H](C)[C@@H](CN(C)C(=O)Nc1cc(F)ccc1F)O2	–
CC(=O)C1=C(c2ccc(Br)cc2)C(=O)c2ccccc2C1=O	76.2
CCS(=O)(=O)Nc1ccc2c(c1)C(=O)N(C)C[C@@H](OC)[C@H](C)CN(Cc1cccnc1)[C@H](C)CO2	–
CC(C)C#Cc1ccc2c(c1)O[C@@H](CN(C)C(=O)CN(C)C)[C@H](C)CN([C@H](C)CO)S2(=O)=O	–
CCCN(C)C[C@@H]1Oc2cc(C#CC(C)C)ccc2S(=O)(=O)N([C@@H](C)CO)C[C@H]1C	–
CO[C@@H]1CN(C)C(=O)c2cc(NC(C)=O)ccc2OC[C@@H](C)N(C(=O)c2ccccc2)C[C@H]1C	–
C[C@H](CO)N1C[C@H](C)[C@@H](CN(C)S(C)(=O)=O)Oc2ncc(-c3cccc(F)c3)cc2C1=O	–
C[C@@H]1CN([C@@H](C)CO)C(=O)Cc2cc(NC(=O)NC3CCCCC3)ccc2O[C@H]1CN(C)Cc1ccncc1	–
C[C@@H]1CN([C@@H](C)CO)S(=O)(=O)c2ccc(-c3ccncc3)cc2O[C@@H]1CN(C)Cc1ccccn1	–
CCS(=O)(=O)Nc1ccc2c(c1)C(=O)N(C)C[C@@H](OC)[C@H](C)CN[C@@H](C)CO2	–
NC(=O)Cn1cc(/C=N\NS(=O)(=O)c2ccc(F)cc2)c2ccccc21	–
C/C=C/c1cnc2c(c1)C(=O)N([C@@H](C)CO)C[C@@H](C)[C@@H](CN(C)C(=O)c1cccnc1)O2	–
C[C@@H]1CN([C@H](C)CO)C(=O)c2cc(NC(=O)Nc3cccc4ccccc34)ccc2O[C@@H]1CN(C)C(=O)Nc1ccccc1	–
C[C@H](CO)N1C[C@H](C)[C@H](CN(C)C(=O)Nc2ccc(F)cc2)Oc2ncc(-c3cccnc3)cc2C1=O	–
C[C@@H]1CN([C@H](C)CO)S(=O)(=O)c2ccc(C#Cc3ccc(F)cc3)cc2O[C@@H]1CN(C)S(C)(=O)=O	–
CN(C)CCNc1nc2sc3c(c2c(=O)n1CCc1ccccc1)CCCCC3	32
CCCNC(=O)N(C)C[C@H]1Oc2cc(C#CCOC)ccc2S(=O)(=O)N([C@H](C)CO)C[C@H]1C	–
CCC(=O)Nc1ccc2c(c1)OC[C@H](C)N(C(=O)c1ccccc1F)C[C@@H](C)[C@@H](OC)CN(C)C2=O	–
C[C@H]1CN([C@@H](C)CO)S(=O)(=O)c2ccc(-c3cccc(C(=O)N(C)C)c3)cc2O[C@H]1CN(C)C(=O)Nc1ccccc1	–
C[C@@H]1CN([C@@H](C)CO)S(=O)(=O)c2ccc(C#Cc3ccc(F)cc3)cc2O[C@@H]1CN(C)S(=O)(=O)c1cn(C)cn1	–
C[C@@H]1CN([C@@H](C)CO)S(=O)(=O)c2ccc(/C=C/c3ccccc3)cc2O[C@@H]1CN(C)C(=O)NC1CCCCC1	41
CCOC(=O)CSc1nc2ccccc2c(=O)n1CC1CCC(C(=O)NCc2ccco2)CC1 (stereo not drawn)	–
COc1ccccc1-c1cnc2c(c1)C(=O)N([C@@H](C)CO)C[C@H](C)[C@H](CN(C)Cc1ccccc1)O2	–
C[C@H](CO)N1C[C@H](C)[C@@H](CN(C)C(=O)c2cccnc2)Oc2ncc(-c3ccc(C(=O)N(C)C)cc3)cc2C1=O	–
COCC(=O)N(C)C[C@@H]1Oc2cc(Br)ccc2S(=O)(=O)N([C@@H](C)CO)C[C@@H]1C	–
C[C@@H]1CN([C@@H](C)CO)C(=O)c2cc(-c3ccc(C#N)cc3)cnc2O[C@@H]1CN(C)CC1CCOCC1	–
C[C@H](CO)N1C[C@H](C)[C@@H](CN(C)C(=O)C2CC2)Oc2cc(C#Cc3cccnc3)ccc2S1(=O)=O	–

High-throughput results as filed in PubChem BioAssay.
